Source: PubChem BioAssay (National Center for Advancing Translational Sciences (NCATS))
DT40 TDP1 CPT = qHTS for Inhibitors of human tyrosyl-DNA phosphodiesterase 1 (TDP1): qHTS in cells in presence of CPT | chicken DT40 Tdp1-/-;hTDP1 cells + 20 nM CPT, ATP luminescence, 48 h | Potency, µM (highest dose often 46.2 µM), for the others: at the highest dose activity change, negative = growth inhibition, usual class: inhibitors | 12% of 420,000 active | AID 686979, 2013; further: potency means the concentration at half of the fitted maximal effect; nearly all actives have a fitted effect of over 55% in size
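Cell growth measured by CellTiter-Glo luminescence after a minimum 48 h, 37 C compound exposure with 20 nM CPT in Tdp1-knockout DT40 cells stably expressing hTDP1, seeded 400/well; qHTS titration format.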
DT40 TDP1 no CPT = qHTS for Inhibitors of human tyrosyl-DNA phosphodiesterase 1 (TDP1): qHTS in cells in absence of CPT | 15% of 420,000 active | DT40 Tdp1-/- hTDP1 cells, no CPT, ATP luminescence, 48 h | Potency, µM (top dose mostly 46.2 µM), for the others: at the highest dose activity change, negative = growth inhibition, actives largely listed as inhibitors; further: potency means the concentration at half of the fitted maximal effect; nearly all actives have a fitted effect of over 55% in size
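Cells were dispensed at 400 per well, compounds added by pin tool, plates incubated ≥48 hr at 37 °C, then CellTiter-Glo added for 30 min at room temperature before luminescence reading. Line: DT40 Tdp1-/- complemented with hTDP1; camptothecin omitted.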
HT1080 IDH1KD tx = qHTS for induction of synthetic lethality in tumor cells producing 2HG: qHTS for the HT-1080-IDH1KD cell line. Potency, µM (titrated, usually from 46.1 µM), for the others: top-dose activity, negative = toxicity, most hits filed as cytotoxic. HT-1080 IDH1 knockdown viability, ATP luminescence, 48 h. AID 686971, 2013. 2% of 360,000 active;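 further: potency means the concentration at half of the fitted maximal effect; 0% = DMSO wells and -100% = cell-free medium wells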
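Viability of IDH1-knockdown HT-1080 fibrosarcoma cells was assessed by CellTiter-Glo after 48 h at 37 °C with titrated compound; concentration-effect curves were classified by fit quality and response size.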
HT1080-NT tox = qHTS for induction of synthetic lethality in tumor cells producing 2HG: qHTS for the HT-1080-NT fibrosarcoma cell line | Potency, µM (top dose mostly 46.1 µM), for inactives: at the top dose activity, negative = less viability, usual class: cytotoxic | 1.6% of 360,000 active | HT-1080-NT fibrosarcoma viability, CellTiter-Glo ATP luminescence, 48 h;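 further: NT is the 2HG producing partner of a matched IDH1 knockdown line; potency means the concentration at half of the fitted maximal effect; 0% = DMSO-treated cells and -100% = media-only wells without cells; nearly all actives have a fitted effect of over 55% in size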
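Fibrosarcoma NT cells, 750 per well in 5% FBS RPMI, were exposed to compound for 48 hours. Viability: CellTiter-Glo luminescence.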
IL1B secr inh = qHTS for Inhibitors of Inflammasome Signaling: IL-1-beta AlphaLISA Primary Screen | activity change, % at 57.5 µM | AID 743279, 2014 | 4.7% of 360,000 active | THP-1 LPS/ATP IL-1B secretion, AlphaLISA, 16 h; stronger effect = lower value; in the data active means activity change below about -50%; inconclusive means mostly about -30% to -49%
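Secreted IL-1B measured by AlphaLISA bead assay after 16 h compound exposure of THP-1 cells; compounds (final up to 57.5 uM) added 1 h before LPS (250 ng/mL) and ATP (1.25 mM) stimulation; lower signal means less secretion.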
ALOX12 inh = Primary qHTS assay for inhibitors of human arachidonate 12S-lipoxygenase (ALOX12): Round 2. AID 1671190, 2021. 1.1% of 580,000 active. Potency, µM (highest dose often 108 µM), inactives show at the top dose activity change, negative = inhibition, most hits filed as inhibitors. Polyunsaturated fatty acid lipoxygenase ALOX12 (Homo sapiens), P18054. purified 12hLO, xylenol orange hydroperoxide absorbance; further: potency means the concentration at half of the fitted maximal effect
Target sequence (P18054 whole entry, looked up): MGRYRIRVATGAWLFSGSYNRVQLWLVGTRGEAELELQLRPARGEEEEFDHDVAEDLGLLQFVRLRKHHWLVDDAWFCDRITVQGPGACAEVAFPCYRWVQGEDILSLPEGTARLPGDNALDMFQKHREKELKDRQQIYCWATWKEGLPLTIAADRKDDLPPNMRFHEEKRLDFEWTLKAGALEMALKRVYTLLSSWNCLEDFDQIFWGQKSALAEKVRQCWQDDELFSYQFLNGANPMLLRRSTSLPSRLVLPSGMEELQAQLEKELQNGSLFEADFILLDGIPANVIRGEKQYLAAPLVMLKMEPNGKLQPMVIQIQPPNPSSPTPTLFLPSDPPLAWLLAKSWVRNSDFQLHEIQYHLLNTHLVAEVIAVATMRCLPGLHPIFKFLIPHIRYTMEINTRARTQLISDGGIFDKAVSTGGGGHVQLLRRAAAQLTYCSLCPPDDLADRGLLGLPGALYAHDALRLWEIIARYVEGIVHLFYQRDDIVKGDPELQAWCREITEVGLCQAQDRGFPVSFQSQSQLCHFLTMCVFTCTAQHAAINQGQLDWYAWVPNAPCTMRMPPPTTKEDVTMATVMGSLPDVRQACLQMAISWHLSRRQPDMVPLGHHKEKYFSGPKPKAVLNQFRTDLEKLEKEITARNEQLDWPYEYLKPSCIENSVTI
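Purified human 12hLO at 150 nM in 25 mM Hepes, 0.01% Triton X-100, pH 7.0, preincubated 15 min at room temperature with compound. Reaction started with 40 uM arachidonic acid, 30 min at room temperature. Hydroperoxide measured by Fe-xylenol orange, 573/405 nm absorbance ratio.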
An asterisk follows results filed as active; ? = inconclusive; / = no result shown; ! = not confirmed by another sample. Only a selection was taken, and hits are over-represented in it overall. Unless noted, the call rests on the fitted dose curve; in most records, active means well fitted curve in the direction sought with a large enough effect; inconclusive means small, poorly fitted or top-dose-only effect, or another doubt; inactive means no such curve, though single readings can be large; an effect the other way counts as inactive or inconclusive. Unless noted, on the % scale 0 is the no-effect control and ±100 the full control effect.

SMILES	DT40 TDP1 CPT	DT40 TDP1 no CPT	HT1080 IDH1KD tx	HT1080-NT tox	IL1B secr inh	ALOX12 inh
Cc1ccc(N2C(=O)CC(Sc3ncn[nH]3)C2=O)cc1C (stereo not given)	4.6µM*	5.2µM*	0%	-2%	-6	0%
CC(=O)N1CCC(N[C@H]2CC(C)(C)[C@@H]3C[C@@](C)(O)CC[C@]23CCC(=O)NCCN2CCOCC2)CC1	/	/	/	/	/	13%
O=C(COc1ncnc2c1cnn2-c1ccccc1)Nc1ccc(S(=O)(=O)N2CCCCC2)cc1	16µM*	?	-17%	-18%	0	-18%
C#CC(=O)N(c1cccc(OC)c1)C(C(=O)NC1CCCC1)c1cccs1 (stereo not given)	1µM*	2.3µM*	40µM*	0.25µM*	-102*	-5%
CCc1cccc(NC(=O)C2CCCN(S(=O)(=O)c3cccnc3)C2)c1 (stereo not given)	?	15µM*	-4%	-1%	8	11%
NC(c1ccccc1)c1csc(NC(=O)NCCc2ccccc2)n1 (stereo not given)	?	?	?	?	-63*	-8%
CCCCNC(=O)C1CCN(Cc2nc(-c3ccc(OC)c(OC)c3)oc2C)CC1	-11%	-24%	/	/	/	?
COc1ccc2c(c1)c(=O)oc1cc(OCC(=O)N3CCC(C)CC3)ccc12	?	21µM*	?	?	-7	/
CN(C)c1ccc(/C=N/Nc2nncc3ccccc23)cc1	?	13µM*	1%	4%	54	-24%
O=S(=O)(Nc1nc2ccccc2nc1N1CCN(c2ncccn2)CC1)c1ccccc1	/	/	/	/	/	-22%
COc1ccc(C)cc1NC(=O)c1nc(-c2ccccc2)oc1C	/	/	/	/	/	3%
Cc1oc2ncnc(N3CCCCC3)c2c1C(=O)N1CCN(c2cccc(C(F)(F)F)c2)CC1	16µM*	13µM*	/	/	/	-29%
Cc1cc(C(=O)COC(=O)c2cccnc2Cl)c(C)n1CC1CCCO1 (stereo not given)	23µM*	?	0%	4%	25	?
CCOc1ccc(S(=O)(=O)N2CC(=O)Nc3ccccc32)cc1	?	?	12µM*	?	52	70%
O=C(CC(C(=O)O)P(=O)(c1ccccc1)c1ccccc1)c1ccccc1 (stereo not given)	-19%	0%	13%	2%	-50*	0%
Cn1cc(SCC(=O)N2CCN(c3ccccc3)CC2)c2ccccc21	21µM*	?	0%	-10%	-2	-27%
CCCc1noc(-c2ccn3c(CNC(=O)C(C)Oc4ccccc4)nnc3c2)n1 (stereo not given)	/	/	/	/	/	5%
CCOc1ccc(-c2noc(CSc3nnc(Cc4ccccc4)n3-c3ccc(F)cc3)n2)cc1	?	?	/	/	/	-2%
Cc1csc(CNC(=O)c2sccc2C)n1	/	/	/	/	/	22%
CCc1nc(CN(C)C(C)c2ccc(S(N)(=O)=O)cc2)cs1 (stereo not given)	/	/	/	/	/	-30%
COc1ccc(OC(=O)c2cccc([N+](=O)[O-])c2)c(C(=O)/C=C/c2cccs2)c1	?	?	?	?	-53*	0%
O=S(=O)(c1c(Cl)cccc1Cl)N1CCCC1c1nnc2ccccn12 (stereo not given)	/	/	/	/	/	-19%
COc1ccc(N2CC(C(=O)N3CCC(C(=O)N4CCOCC4)C3)NC2=O)cc1 (stereo not given)	/	/	/	/	/	48%
O=C(NC(=S)Nc1ccc(S(=O)(=O)Nc2ccccc2)cc1)C1CC1	7%	-5%	8%	7%	1	?
CCOc1ccc(NS(=O)(=O)c2ccc3c(c2)CCCN3C(=O)C2CCC2)cc1	?	?	/	/	/	5%
SMILES	DT40 TDP1 CPT	DT40 TDP1 no CPT	HT1080 IDH1KD tx	HT1080-NT tox	IL1B secr inh	ALOX12 inh
Cc1ccc(NC(=O)Cn2c(=O)n(Cc3ccco3)c(=O)c3ccc(C(=O)NC4CCCC4)cc32)c(C)c1	16µM*	16µM*	/	/	/	0%
CCCCOc1ccc(C(=O)N2CCC[C@H]2c2nc(-c3ccc(F)cc3)no2)cc1	/	/	/	/	/	5%
CCOC(=O)C1=C(C)N=C2SC(C(=O)OC)=CC(=O)N2C1c1cccc(OC)c1 (stereo not given)	?	?	-2%	-4%	0	-5%
N#CC1(CCCN2CCCCC2)c2ccccc2CCc2ccccc21	?	?	-5%	-16%	-57*	?
Cc1ccc(C)c2nc3sc(C(=O)N4CCOCC4)c(N)c3cc12	?	?	3.3µM*	4.1µM*	53	?
CSc1cccc(NC(=O)c2ccc3c(c2)N(C)C2CCCCCN2C3=O)c1 (stereo not given)	/	/	/	/	/	-13%
N#Cc1ccccc1COC(=O)c1ccc(COc2ccccc2)o1	/	/	/	/	/	-3%
COc1ccc(Cl)cc1Nc1nc(-c2sc(NC(=O)C(C)(C)C)nc2C)cs1	5.2µM*	3.7µM*	-10%	-6%	-4	?
O=C(NCCc1csc(-c2ccccc2)n1)c1cccs1	23µM*	9.2µM*	-2%	3%	?	27%
COc1ccccc1-c1cc(N2CCN(c3ccccn3)CC2)c2onc(C)c2n1	/	/	/	/	/	89µM*
COc1ccc(C/C(C)=N/NC(=S)Nc2ccc(C)c(C)c2)cc1	16µM*	16µM*	11%	7%	11	?
O=C(c1ccccc1-c1ncc(-c2ccccc2F)o1)N1CCCC1	/	/	/	/	/	-27%
O=C(Cc1ccc(F)cc1)OCc1cc(-c2ccccc2)no1	/	/	/	/	/	-16%
CCN(CC)c1cc(CCC(=O)N2CCC(C)CC2)ccn1	/	/	/	/	/	44%
CC(C)CN(C(=O)COC(=O)c1cccnc1Cl)c1c(N)n(Cc2ccccc2)c(=O)[nH]c1=O	10%	4%	4%	1%	?	-14%
O=[N+]([O-])c1cccc(N=Cc2ccncc2)c1	/	/	/	/	/	41%
COc1ccc(-c2ccc3c(N)c(C(=O)Nc4ccc(C)cc4C)sc3n2)cc1OC	4.1µM*	?	/	/	/	-10%
Cc1cccc(Cn2c(Sc3nncn3C)nc3c2c(=O)[nH]c(=O)n3C)c1	/	/	/	/	/	14%
C[C@H]1CN([C@@H](C)CO)S(=O)(=O)c2ccc(Br)cc2O[C@H]1CN(C)Cc1ccccc1F	16µM*	23µM*	-11%	-14%	?	-27%
